Data: PubChem BioAssay (NCI)
Compounds without any hit were thinned out: in the full panel of roughly 83,000, 20% have a hit.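 Cells were grown in 96-well plates and exposed to the test compound at a single concentration for 48 hours; results are reported as percent growth, with values below 10 considered active.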 A number with no mark means an inactive call. Active and inactive are the calls of the source.

How the values were obtained:
Experiment in all cases: NCI-60 one-dose screen, 48 h (100 = growth as untreated, 0 = no growth, -100 = all killed)
Conditions in all cases: 10 µM unless noted
NCI-H23 lung = tested on: NCI-H23 lung
NCI-H226 lung = tested on: NCI-H226 lung
NCI-H322M lung = tested on: NCI-H322M lung
HOP-62 NSCLC = tested on: HOP-62 NSCLC
NCI-H460 lung = tested on: NCI-H460 lung
HOP-92 NSCLC = tested on: HOP-92 NSCLC
NCI-H522 lung = tested on: NCI-H522 lung
A549/ATCC NSCLC = tested on: A549/ATCC NSCLC
786-0 renal = tested on: 786-0 renal
COLO 205 colon = tested on: COLO 205 colon
DU-145 prostate = tested on: DU-145 prostate
K-562 leukemia = tested on: K-562 leukemia
MALME-3M melanoma = tested on: MALME-3M melanoma
MDA-MB-231 breast = tested on: MDA-MB-231 breast
RXF 393 renal = tested on: RXF 393 renal
SF-268 CNS = tested on: SF-268 CNS
SF-295 CNS = tested on: SF-295 CNS
SF-539 CNS = tested on: SF-539 CNS
M14 melanoma = tested on: M14 melanoma

SMILES | growth (NCI-H23 lung) | growth (NCI-H226 lung) | growth (NCI-H322M lung) | growth (HOP-62 NSCLC) | growth (NCI-H460 lung) | growth (HOP-92 NSCLC) | growth (NCI-H522 lung) | growth (A549/ATCC NSCLC) | growth (786-0 renal) | growth (COLO 205 colon) | growth (DU-145 prostate) | growth (K-562 leukemia) | growth (MALME-3M melanoma) | growth (MDA-MB-231 breast) | growth (RXF 393 renal) | growth (SF-268 CNS) | growth (SF-295 CNS) | growth (SF-539 CNS) | growth (M14 melanoma)
CC/C=C\C/C=C\C[C@H](O)C/C=C1/C(=O)C=C[C@H]1C/C=C\CCC(=O)OC | 54.3% [8.25 µM] | 69.9% [8.25 µM] | 90.2% [8.25 µM] | 37.6% [8.25 µM] | 90.2% [8.25 µM] | 58.6% [8.25 µM] | -30.8% [8.25 µM] (active) | 53.4% [8.25 µM] | 44.7% [8.25 µM] | 0.861% [8.25 µM] (active) | 46% [8.25 µM] | 5.45% [8.25 µM] (active) | 41.6% [8.25 µM] | 21% [8.25 µM] | 21.3% [8.25 µM] | 20.6% [8.25 µM] | 82.4% [8.25 µM] | 17% [8.25 µM] | 12.7% [8.25 µM]
O=[N+]([O-])c1c(S(=O)(=O)O)cc2cc(S(=O)(=O)O)ccc2c1[N+](=O)[O-] | 90.6% | 108% | 92.6% | 109% | 105% | 103% | 86.1% | 98.9% | 103% | 117% | 107% | 95.7% | 91% | 99.7% | 109% | 99.5% | 105% | 98.4% | 99.8%
COc1ccc(C2NC3=C(CCCC3)C(C#N)(C#N)C2(C#N)C#N)cc1 (centres undefined) | 91.4% | 97% | 109% | 94.6% | 97.6% | 103% | 23.8% | 106% | 88.1% | 11.8% | 94.2% | 12.5% | 71.6% | 70.1% | 93.8% | 97.8% | 99.7% | 101% | 90.7%
Cc1ccc2nc(SCn3nnc4ccccc4c3=O)[nH]c2c1 | 100% | 110% | 135% | 88.9% | 99.5% | 82.8% | 89.5% | 113% | 107% | 75.9% | 96.5% | 74.4% | 323% | 97.9% | 117% | 111% | 109% | 86.4% | 102%
O=C1CCCCN1CCCCC#Cc1ccccc1C#Cc1ccc([N+](=O)[O-])cc1 | 59% | 57.1% | 71% | 64.9% | 11.5% | 39.6% | 56.3% | 50.1% | 60.6% | 45.8% | 71.1% | 33.9% | 55.7% | 59.3% | 23.5% | 40.3% | 75.9% | 37.6% | 59.5%
COc1ccc2c(c1)C=CC(C#N)N2C(=O)c1ccccc1 (centres undefined) | 26.4% | 61.6% | 53.9% | 34.6% | 5.09% (active) | 34% | 1.91% (active) | 21.2% | 23.4% | -43.7% (active) | 3.08% (active) | 7.66% (active) | 66.8% | 25.4% | 30.4% | 34% | -1.96% (active) | -21.2% (active) | 15.9%
O=C(/C=C/CN1CCOCC1)Nc1cc2c(Nc3ccc(F)c(Cl)c3F)ncnc2cc1OCCOC(F)F | 69.2% | 70% | 8.76% (active) | 51.2% | 49.4% | -8.94% (active) | 8.53% (active) | 40.5% | 38.9% | 71.9% | 39.7% | 52% | 81.6% | 33.8% | 36.4% | 48.3% | 71.7% | 63.5% | 62.3%
COC(=O)CCCCCN=Cc1c(O)c(O)c(C(C)C)c2cc(C)c(-c3c(C)cc4c(C(C)C)c(O)c(O)c(C=NCCCCCC(=O)OC)c4c3O)c(O)c12 | 19.3% | 54.9% | 32% | 18.8% | 8.12% (active) | -5.66% (active) | -21.8% (active) | 20.8% | 28.1% | 13.6% | 23% | 9.57% (active) | 44.4% | 11.9% | 29.2% | 25.6% | 9.3% (active) | 23.7% | 18.6%
COc1ccc2c(c1)C(C)Cc1c(N(C)C)ncnc1N2C (centres undefined) | 52.7% | 81.6% | 53.9% | 35.5% | 16.1% | 50.5% | -0.111% (active) | 50.5% | 33% | 15.8% | 53.5% | 15.1% | 56.4% | 54.3% | 49% | 46.1% | 9.16% (active) | 6.17% (active) | 25.5%
CN(C)C1CCC(NC2=CC(=O)C=CC2=O)CC1 (centres undefined) | 110% | 116% | 102% | 116% | 109% | 118% | 90.2% | 106% | 121% | 128% | 107% | 111% | 115% | 109% | 118% | 99.9% | 128% | 112% | 107%
O=S(=O)(NCCNc1cc(-c2cn(-c3ccccc3)nc2-c2ccccc2)ccn1)c1cccc2ccccc12 | 49.8% | 48% | 68.7% | 68.2% | 44.4% | 2.24% (active) | 78.9% | 42.3% | 49.7% | 8.28% (active) | 68.9% | 20.7% | 60.7% | 40% | 55.3% | 55% | 35.9% | 56.9% | 42.9%
COc1ccc2c(c1)NC(=O)CN2c1nc(NC2CC2)nc2ccccc12 | 12.4% | 65.7% | 40.7% | 31.7% | 2.27% (active) | 3.22% (active) | -11.9% (active) | 20.8% | 19.6% | -18.9% (active) | 0.326% (active) | 8.2% (active) | 70.3% | 14.9% | 39.2% | 21.9% | 0.0109% (active) | -15% (active) | 6.86% (active)
O=c1cc(C2NCCc3c2[nH]c2ccccc32)c2c(ccc3ccccc32)o1 (centres undefined) | 79.6% | 77% | 62.7% | 82.4% | 48.1% | 41% | 62.4% | 67.9% | 59.1% | 65.3% | 59.6% | 52.9% | 60.1% | 80.7% | 44.2% | 85.9% | 81.8% | 79.4% | 65.2%
CCNc1nc(N2CC(=O)Nc3cc(OC)ccc32)c2ccccc2n1 | 3.23% (active) | 50.3% | 36.6% | 25.5% | -5.18% (active) | -2.59% (active) | -8.1% (active) | 20.4% | 12% | -48.4% (active) | -1.09% (active) | 6.9% (active) | 51% | 12.7% | 33.7% | 14.8% | -5.23% (active) | -4.78% (active) | 7.3% (active)
C=C1C(=O)O[C@H]2[C@H]1CC/C(Cn1cc(-c3ccsc3)nn1)=C\CC[C@@]1(C)O[C@@H]21 | -14.9% (active) | 7.54% (active) | 72.7% | 28.4% | 41% | -72.9% (active) | -67.8% (active) | 13.8% | -86.7% (active) | -61% (active) | -83.5% (active) | -16.2% (active) | -66.4% (active) | -58% (active) | -56.7% (active) | -25.8% (active) | 53.9% | -72.1% (active) | -56.7% (active)
COc1ncc(-c2ccc3ncnc(Nc4cccc(Cl)c4)c3c2)cc1NS(=O)(=O)C1CC1 | 54.2% | 24.1% | -5.8% (active) | 43.9% | 28.3% | -7.31% (active) | 12.2% | 26.3% | 62.6% | 31.4% | 26% | 60.5% | 15.9% | 37.9% | 1.04% (active) | 43% | 34.2% | 27% | 56.6%
